Values without a mark were called inactive. A call without a number means that no potency is given here. Activity calls are given as the source filed them. The call rests on the fitted dose curve; in most records, active means well fitted curve in the direction sought with a large enough effect in the repeat runs; inconclusive means weak or mixed curves; inactive means flat fitted curve, though single readings scatter.

This assay is described as follows: qHTS assay to test for compound auto fluorescence at 535 nm (green) in HepG2 cells (AID 720675). The conditions noted are these: green autofluorescence 485/535 nm, 1 h; series mostly up to 91.3 µM. The text has this: National Center for Advancing Translational Sciences [NCATS]
NIH Chemical Genomics Center [NCGC]
U.S. Environmental Protection Agency [EPA]
National Institutes of Environmental Health Sciences [NIEHS]
National Toxicology Program [NTP]
U.S. Food and Drug Administration [FDA]
Compound auto fluorescence often interferes with screening of the compound library against various biological targets and signaling pathways. Some of these compounds may have fluorophoric properties. Such properties may interfere with the assay outputs resulting in false positives and/or negatives. To decrease such complications and ensure the compound activities are relevant in terms of biological response, the Tox21 10K compound library was screened for auto fluorescence.
From the fluorophores used as reporter signals in our screening assays, the auto fluorescence equivalencies of compounds against three fluorophores have been evaluated: Triamterene, Fluorescein and Rose Bengal sodium for blue, green and red fluorescence, respectively. The fluorescence intensities were measured using Excitation/Emission wavelengths at 405/460nm, 485/535nm and 540/590nm for blue, green and red labels, respectively. This assay includes the green fluorescence data.
Tox21 Assay Protocol Summary:
2,000 HepG2 cells in 5 uL of culture medium (MEM containing 10% FBS) per well were dispensed into black wall/clear bottom 1536-well plates using a Multidrop Combi Dispenser (ThermoFisher Scientific, Waltham, MA). The assay plates were incubated overnight at 37 C to allow cell attachment to the well bottom, followed by the transfer of 23 nL compound or DMSO vehicle by a pintool work station (Kalypsys , San Diego, CA). After the assay plates were incubated for 1 hr at 37 C and 5% CO2, fluorescence intensities in the assay plates were measured by an Envision (PerkinElmer, Shelton, CT) plate reader using three labels for measuring blue, green and red fluorescence at […] 460, 535 and 590 nm respectively.
(Quantitative high-throughput screening tests each substance at several concentrations.)
`NCC(=O)CCC(=O)O`: the Potency result was “inactive”.

In the case of `CCc1cc(C2=C(C(=O)O)N(c3ccccc3C(F)(F)F)S(=O)(=O)c3ccccc32)cc2c1OCO2`, the Potency entry is “inactive”.

Turning to `CO[C@@H]1[C@H](OC(=O)/C=C/C=C/C=C/C=C/C(=O)O)CC[C@]2(CO2)[C@H]1[C@@]1(C)O[C@@H]1CC=C(C)C`, the Potency entry is “inactive”.

`CN(C)C(=O)NC1(c2ccccc2)CCN(CC[C@@]2(c3ccc(F)c(F)c3)CN(C(=O)c3ccccc3)CCO2)CC1`: the Potency result was “inactive”.

`OC(C#CCN1CCCC1)(c1ccccc1)c1ccccc1`: the Potency entry was “inactive”.

Regarding `CC(C)(O)c1ccc(CNC(=O)c2cccnc2Oc2ccc(F)cc2)cc1`, the Potency result is “inactive”.

`COc1cc(C(=O)OCCCN2CCCN(CCCOC(=O)c3cc(OC)c(OC)c(OC)c3)CC2)cc(OC)c1OC`: the Potency result is “inactive”.

Turning to `CN(C)c1ccc(/C=C/c2ccc([N+](=O)[O-])cc2)cc1`, the fluorescence, % of fluorescein control is -0.0437% [at 3.72 µM].

Take `CCCn1cnc2c1c(=O)n(CCCCC(C)=O)c(=O)n2C`: the Potency entry is “inactive”.

Take `CCCCCCCCCOS(=O)(=O)O`: the Potency entry is “inactive”.

With `CC(=O)c1ccc2c(c1)N(CCCN(C)C)c1ccccc1S2`, the fluorescence, % of fluorescein control is 0.0535% [at 18.6 µM].

Turning to `CN(Cc1ccc(C(C)(C)C)cc1)Cc1cccc2ccccc12`, the Potency result is “inactive”.

On to `CCCCCCc1ccc(-c2ccc(C#N)cc2)cc1`, for which the Potency result was “inactive”.

Turning to `C=CCOc1ccccc1OCC(O)CNC(C)C` (stereo not given), the fluorescence, % of fluorescein control is 0.095% [at 18.6 µM].

For the compound `Cc1cccc(C)c1OCC(=O)N[C@@H](Cc1ccccc1)[C@@H](O)C[C@H](Cc1ccccc1)NC(=O)[C@H](C(C)C)N1CCCNC1=O`, the Potency result is “inactive”.

Consider `CCO[C@H](Cc1ccc(OCCc2ccc(OS(C)(=O)=O)cc2)cc1)C(=O)O`, for which the Potency entry is “inactive”.

With `CCCOC(C(=O)OC1CCN(C)CC1)(c1ccccc1)c1ccccc1`, the Potency result was “inactive”.

In the case of `NCCCN1CCOCC1`, the Potency entry is “inactive”.

As to `CCCCC(CC)COC(=O)CCCCCCCCC(=O)OCC(CC)CCCC` (stereo not given), the Potency entry is “inactive”.

Regarding `CCCCCCCCCCCC(=O)OC[C@@H](O)[C@H]1OC[C@H](OCCO)[C@H]1OCCO`, the Potency result was “inactive”.

As for `COc1ccc(C)cc1[N+](=O)[O-]`, the Potency entry was “inactive”.

`CNC(=O)CN(CCN(CCN(CC(=O)[O-])CC(=O)NC)CC(=O)[O-])CC(=O)[O-].O.[Gd+3]`: the Potency entry is “inactive”.

Take `CN(C)CCCN1c2ccccc2Sc2ccccc21`: the fluorescence, % of fluorescein control was -0.18% [at 18.6 µM].

On to `O=[N+]([O-])c1ccc2[nH]ncc2c1`, for which the Potency entry is “inactive”.

Take `CC(CC=O)c1ccccc1` (stereo not given): the Potency result is “inactive”.

`O=CC1CC=CCC1` (stereo not given): the Potency result was “inactive”.

Consider `CC(CSC(=O)c1ccccc1)C(=O)N1C[C@@H](Sc2ccccc2)C[C@H]1C(=O)O` (stereo not given in full), for which the Potency entry is “inactive”.

On to `CCOC(=O)NCCOc1ccc(Oc2ccccc2)cc1`, for which the Potency entry is “inactive”.

As to `O=C(OCCCCCCOC(=O)c1ccccc1)c1ccccc1`, the Potency entry is “inactive”.

On to `CCOCC(O)COc1ccc(NC(=O)CC[S+](C)C)cc1` (stereo not given), for which the Potency result is “inactive”.

`CCOC(=O)C1=C[C@]2(CC)CCCN3CCc4c(n1c1ccccc41)[C@@H]32`: the Potency result is “inactive”.

On to `CN(C)CCN(Cc1ccccc1)c1ccccn1`, for which the Potency result was “inactive”.

With `Brc1c2ccccc2c(Br)c2ccccc12`, the fluorescence, % of fluorescein control is 0.0196% [at 3.72 µM].

Consider `Cc1ccc(N=Nc2c(O)c(C(=O)O)cc3ccccc23)c(S(=O)(=O)O)c1`, for which the Potency result was “inactive”.

As for `N=c1ccn2c(n1)O[C@H]1[C@H](O)[C@@H](CO)O[C@H]12`, the Potency entry was “inactive”.

Regarding `CCCCNc1ccc(C(=O)OCCOCCOCCOCCOCCOCCOCCOCCOCCOC)cc1`, the fluorescence, % of fluorescein control is -0.0335% [at 18.6 µM].

Regarding `C=CC(=O)OCCOCCOC(=O)C=C`, the Potency result was “inactive”.

For `CCCCC(CC)COC(=O)COc1ccc(Cl)cc1Cl` (stereo not given), the Potency result is “inactive”.

`CCCCCCCCCCO[C@@H]1O[C@H](CO)[C@@H](O)[C@H](O)[C@H]1O`: the Potency entry is “inactive”.

On to `CCOc1ccc(N)c([N+](=O)[O-])c1`, for which the Potency entry was “inactive”.

(Values after PubChem BioAssay (Tox21).)
